# Bioassay records from PubChem.
# Menin-MLL FL inh = displaces fluorescein MLL peptide from human menin; Fluorescence polarization, fluorescein-MLL peptide displacement from menin; FP activity change, % at 61.4 µM; 290,000 tested, under 10 active; active = well fitted curve in the direction sought with a large enough effect in the polarisation, not every such curve was filed as active; inconclusive = small, poorly fitted or top-dose-only effect, or effect the other way, or a change in a side signal; inactive = no such curve, though single readings can be large or run the other way; the % refers to the polarisation; also: % of control where 0% means no effect
# TRPV1 PAM = enhances activation of the human vanilloid receptor TRPV1. 0.02% of 320,000 active. potentiation, % at 8.33 µM. TRPV1-expressing cells, Fluo-8 calcium influx, capsaicin EC20 potentiation. Q8NER1; in the data active = potentiation above about 80%; inconclusive = between about 30% and that limit; also: 0% is about no effect
#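 TRPV1-expressing cells were cultured overnight at 35.5C and loaded with Fluo-8 calcium dye for 40 to 90 min at room temperature. After a 10 s baseline, compound was added and calcium influx was read kinetically for 3 min (ex 480/em 520 nm).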
# Menin-MLL TR inh = menin-MLL binding inhibition, Texas Red mutant peptide; O00255; Menin + Texas Red MLL mutant peptide, fluorescence polarization; Potency, µM (titrated, usually from 61.6 µM), for inactives: top-dose FP activity change, negative = inhibition, hits mostly inhibitors; 0.23% of 270,000 active; AID 1768; active = well fitted inhibition curve with a large enough effect in the polarisation, with a control signal flat, not every such curve was filed as active; inconclusive = small, poorly fitted or top-dose-only effect, or effect the other way, or a change in a side signal; inactive = no such curve, though single readings can be large or run the other way; the % refers to the polarisation; also: potency is read from the fitted curve at half-maximal effect; % of control where 0% means no effect
# Target sequence (O00255 whole entry, looked up): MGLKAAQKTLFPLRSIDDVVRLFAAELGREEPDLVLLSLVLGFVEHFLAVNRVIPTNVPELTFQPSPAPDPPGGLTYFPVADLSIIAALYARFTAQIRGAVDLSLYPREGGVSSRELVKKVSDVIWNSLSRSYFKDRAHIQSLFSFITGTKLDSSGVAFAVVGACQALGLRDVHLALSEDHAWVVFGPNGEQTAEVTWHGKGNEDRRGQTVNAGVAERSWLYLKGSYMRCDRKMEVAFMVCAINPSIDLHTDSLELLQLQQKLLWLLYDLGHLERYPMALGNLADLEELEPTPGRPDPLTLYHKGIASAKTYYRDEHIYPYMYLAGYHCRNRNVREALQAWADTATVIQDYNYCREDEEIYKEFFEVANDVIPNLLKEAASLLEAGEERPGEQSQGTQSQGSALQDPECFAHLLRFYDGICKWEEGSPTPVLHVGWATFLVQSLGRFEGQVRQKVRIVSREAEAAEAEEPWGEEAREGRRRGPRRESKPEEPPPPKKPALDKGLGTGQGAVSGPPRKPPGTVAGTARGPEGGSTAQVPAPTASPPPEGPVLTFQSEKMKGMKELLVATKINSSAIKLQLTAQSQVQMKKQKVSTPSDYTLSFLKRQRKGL
# TRPV1 agonist = agonists of human vanilloid receptor 1 (TRPV1); 0.19% of 320,000 active; activation, % at 8.33 µM; Q8NER1; TRPV1-expressing cells, Fluo-8 calcium influx, agonist mode; in the data active = activation above about 80%; inconclusive = between about 30% and that limit; also: 0% is about no effect
#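 Cells expressing TRPV1 were dye-loaded with Fluo-8 and read kinetically: 10 s baseline, 3 min after compound (agonist portion), then 2 min after EC20 capsaicin (allosteric enhancer portion). Calcium-bound dye fluorescence at 480/520 nm.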
# CXXC DNA block = MLL CXXC-DNA interaction inhibition; Q03164; MLL-CXXC / FITC-HOXA9 DNA fluorescence polarization; Potency, µM (titrated, usually from 115 µM), for the others: top-dose activity change, negative = inhibition, most hits filed as inhibitors; 0.037% of 290,000 active; active = well fitted inhibition curve with a large enough effect in the polarisation, with a control signal flat, not every such curve was filed as active; inconclusive = small, poorly fitted or top-dose-only effect, or effect the other way, or a change in a side signal; inactive = no such curve, though single readings can be large or run the other way; the % refers to the polarisation; also: potency is read from the fitted curve at half-maximal effect
#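 Fluorescence polarization: 7 uM MLL-CXXC (stock) preincubated 5 min with compounds, then 50 nM fluorescein-HOX-A9 DNA (stock) added; 30 min ambient. Buffer 50 mM Tris-HCl pH 7.5, 50 mM NaCl, 1 mM DTT, 0.05% BSA.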
# * hit, by the source's call; u = inconclusive; x = not tested or not shown; ! = repeats disagree; [ ] = another dose, or the depositor's remark. This is a sample that favours compounds with a hit; in the whole collection about 0.32% have one here.
SMILES,Menin-MLL FL inh,TRPV1 PAM,Menin-MLL TR inh,TRPV1 agonist,CXXC DNA block
CN1CCN(C(=O)COc2ccc(-c3nc4ccccc4s3)cc2)CC1,1.9,-13.3,12.6µM*,12.3,-1.3%
C/C1=C/C(=O)O[C@@H]2C[C@@H](CC[C@H](C)/C=C\CC1)O[C@@](O)(C1CSC(=O)N1)C2 (stereo partly drawn),0.4,x,0.7%,x,x
C#C[C@]1(O)CC[C@H]2[C@@H]3CCC4=CC(=O)CC[C@]4(C)[C@H]3CC[C@@]21C,0.2,14.5,6.3%,-3.0,1.3%
CC(=O)[C@H]1CC[C@H]2C3CC[C@H]4C[C@](C)(O)CC[C@]4(C)C3CC[C@]12C (stereo partly drawn),-3.2,x,-0.8%,x,x
CO/C1=C\C(C)=C\[C@@H](C)[C@@H](O)[C@@H](C)C/C(C)=C/C=C/[C@H](OC)[C@@H]([C@@H](C)[C@@H](O)[C@H](C)[C@@]2(O)C[C@@H](O)[C@H](C)C(C(C)C)O2)OC1=O (stereo partly drawn),-8.1,x,12.9%,x,x
COC(=O)[C@H]1C[C@@H]1[C@H](NP(=O)(c1ccccc1)c1ccccc1)c1ccccc1,-0.5,-39.8,0.1%,u,5.3%
CON(C)C(=O)Nc1ccc(Br)c(Cl)c1,u,x,-0.5%,x,x
CCN1CCN(Cc2nc3ccc([N+](=O)[O-])cc3c(=O)n2-c2ccccc2F)CC1,-10.9,-1.4,10µM*,-1.1,u
COC(=O)[C@@H]1C[C@H]1[C@@H](NP(=O)(c1ccccc1)c1ccccc1)c1ccccc1,1.2,7.2,0.141µM*!,u,4.9%
O=C(CCn1nc(-c2ccc(Cl)cc2)ccc1=O)N1CCC2(CC1)OCCO2,-1.5,-10.9,-0.5%,1.5,6.5%
Oc1cc[c]([Hg][Cl])cc1,-5.7,x,3.5%,x,-8.1%
C#C[C@]1(O)CCC2C3CCC4=C/C(=N/OCC(=O)NC(C)C(=O)NC(CCSC)C(=O)O)CC[C@]4(C)C3CC[C@@]21C (stereo partly drawn),-16.0,10.1,25.1µM*,-1.2,4.0%
O=C(Cn1nc(-c2ccc(Cl)cc2)ccc1=O)N1CCC2(CC1)OCCO2,0.4,105.2*,-16.1%,5.6,0.9%
CCC(C)C1O[C@]2(C=CC1C)CC1CC(C/C=C(\C)[C@H](OC3CC(OC)C(O[C@H]4CC(OC)[C@@H](O)C(C)O4)C(C)O3)[C@@H](C)/C=C/C=C3\COC4C(O)C(C)=C[C@H](C(=O)O1)[C@@]34O)O2 (stereo partly drawn),-2.5,x,u,x,1.7%
CN1C(=O)[C@]23CC4=CC=C[C@H](O)[C@H]4N2C(=O)[C@@]1(CO)SS3,1.6,x,12.5%,x,x
CC1=C(O)C(=O)[C@H]2O[C@@H]2C1=O,-14.7,x,0.7%[24.8 µM],x,x
CC1CC2CCC(O2)C(C)C(=O)OC(C)CC2CCC(O2)C(C)C(=O)OC(C)CC2CCC(O2)C(C)C(=O)OC(C)CC2CCC(O2)C(C)C(=O)O1 (stereo not drawn),1.1,x,u,x,x
CCN(CC)c1ccc(/C=C2\C(=O)NC(=O)N(Cc3ccco3)C2=O)cc1,u,8.2,11.4%,-1.9,1.7%
N.N.N.N.N.N.N.N.N.N.N.N.N.N.O.O.[Cl-].[Cl-].[Cl-].[Cl-].[Cl-].[Cl-].[Ru].[Ru].[Ru],u,x,25.1µM*,x,u
COc1ccc2[nH]c(C)c(CCNCc3cc(OC)c(OC)c(OC)c3)c2c1,u,-2.6,-4.7%,8.3,0.2%
CN1/C(=C\C=C2C(=O)NC(=S)NC2=O)C(C)(C)c2ccccc21,u,-12.2,u,98.2*,u
COc1ccc(CNCCc2c(C)[nH]c3ccc(OC(F)(F)F)cc23)c(OC)c1,-18.5,20.3,28.2µM*,12.6,8.5%
CCCCCCCCCCCCCCCC[N+](C)(C)C,1.8,13.6,28.2µM*!,6.3,u
COC1CC(O[C@H]2/C(C)=C/CC3CC(C[C@]4(CCC(C)C(C5CCCCC5)O4)O3)OC(=O)[C@H]3C=C(C)/C(=N/O)C4OC/C(=C\C=C\[C@@H]2C)[C@@]43O)OC(C)C1O (stereo partly drawn),-2.1,x,22.4µM*,x,9.2%
CCCCN1C(=O)/C(=C/c2ccc(N(C)C)cc2)C(=O)N(Cc2ccco2)C1=O,u,5.1,25.1µM*,-0.2,u
